# Measurements: PubChem BioAssay AID602476 (National Center for Advancing Translational Sciences (NCATS), 2012)
# Records with an inconclusive call do not appear. Values without a mark were called inactive. Calls of active or inactive are those of the source. Calls follow the shape of the dose curve; as a rule, active = well fitted activation curve with a large enough effect; inconclusive = small, poorly fitted or top-dose-only effect; inactive = flat fitted curve, though single readings scatter.
# Test: FLuc inhibitory activity for the follow-up compounds in a cell-based translational read-through assay
# Conditions: GripTite 293 FLucUGA read-through, luminescence, 48 h; series mostly up to 38.3 µM; activation (read-through/stabilization): at the top concentration
# Source text: NCGC Assay Overview: Firefly (Photinus pyralis) luciferase is one of the most commonly used transcriptional reporters. It is considered one of the more dynamically responsive reporters - that is, responsive to changes in reporter transcription - as it requires no post-translational modifications and is enzymatically active directly after protein synthesis (Wood, 1998). With no endogenous expression in mammalian cells and without the requirement of external excitation, it offers very little background signal, thus generally providing excellent signal to background for most assays. Previous profiling work to determine the prevalence of compounds that affect FLuc enzymatic activity (PubChem AID 411) identified that ~3% of the MLSMR library (then at ~72K) inhibited FLuc (Auld et al., 2008). […] Of the compounds identified in this profile that inhibited FLuc, 151 compounds were selected for further analysis, in an effort to better understand their mode of inhibiting FLuc. The assay described here was to determine the activity of the compounds in a cell-based firefly luciferase reporter gene assay originally designed to identify compounds that enchanced translational read-through of a FLuc cDNA that contained a premature stop codon (Auld et al., 2009; Auld et al., 2010). Compounds that enhance translational read-through or compounds that stabilize FLuc intracellularly are identified as active compounds in the assay.
# NCGC Assay Protocol Summary: Reagents: Transient transfection of FlucUGA construct: TransFast Transfection Reagent (Promega #E2431); FLucUGA construct (refer to Auld et al., 2009) #GripTite 293 MSR Cell Line (Invitrogen #R795-07) #Complete growth media: DMEM (Invitrogen #11965), 10% HIFBS, 0.1mM MEM NEAA, 5mL/L pen-strep (of 5000U/mL stock), 600ug/mL Geneticin #Assay media: DMEM without phenol red (Invitrogen #21063), 5% charcoal-stripped HIFBS (Hyclone #SH30071.03), 0.1mM MEM NEAA In-house detection reagent: 300mM Tris-HCl, 300mM Trizma base, 300mM MgCl, 1% Triton-X100, 5mM DTT, 500uM Coenzyme A trilithium salt (Sigma #C3019),450uM ATP (Sigma #A7699), 1mM D-luciferin sodium salt monohydrate (Biosynth #L8240) Control compounds used were two known firefly luciferase inhibitors (3-(5-(3-chlorophenyl)-1,2,4-oxadiazol-3-yl)benzoic acid and 5-(2-fluorophenyl)-3-phenyl-1,2,4-oxadiazole), and DMSO. Assay Summary: Transient transfection of FlucUGA construct: Day 1: GripTite cells were plated in T175 flasks at a density of 1.75 x 10^7 cells/T175 flask in complete growth media without Geneticin and allowed to grow ON in a 37 degrees Celsius incubator. Day 2: Cells in T175 flask were transfected - with 10ug of DNA and 30uL Transfast in 12mL complete growth media without serum and without Geneticin for 4 hours at 37 degrees Celsius. After incubation, cells were trypsinized, spun down, and resuspended to a concentration of 3.3 x 10^5 cells/mL in assay media. 6uL of cells in assay buffer were dispensed at 2000cells/well (3.3 x 10^5 cells/mL) into Greiner solid-white TC-treated 1536-well plates using a Multidrop Combi (Thermo Fisher Scientific). Plates were incubated for one hour at 37 degree Celsius, 95% humidity, 5% CO2. These assay plates were then treated with 23nL of compound or DMSO using a Kalypsys pin tool, which allows for delivery of a 12-point titration of each compound to the assay plate, with a final compound concentration ranging from approximately ~38uM to 0.2nM. Assay plates were then incubated for 48 hours. After incubation, plates were washed three times with DPBS (7uL/well). After the third wash, 6uL of DPBS was added to each well. 3uL of 3X luciferase detection reagent was then added to each well using a flying reagent dispenser (FRD). After a 15 minute incubation to allow for cell lysis, luciferase activity was measured using a ViewLux CCD imager (PerkinElmer), with an average exposure time of 2-12 seconds.
Compound,activation (read-through/stabilization),Potency
O=C(O)c1cccc(NC(=O)c2cccc(S(=O)(=O)N3CCc4ccccc4C3)c2)c1,12.2%,–
Cc1ccc(C(=O)Nc2cccc(C(=O)O)c2)cc1S(=O)(=O)N1CCCCC1,–,0.895 µM (active)
COc1ccc2nc(NC(=O)CCc3nc(-c4ccccc4F)no3)sc2c1,2.69%,–
Nc1ccc(-c2nc3ccc(C(=O)O)cc3s2)cc1,–,0.283 µM (active)
Cc1ccc(C(=O)Nc2ccc(C(=O)O)cc2)cc1S(=O)(=O)Nc1ccccc1,-7.51%,–
C/C(=N\NC(=O)c1ccccc1NC(=O)c1ccc(Cl)cc1)c1ccncc1,–,0.283 µM (active)
O=C(O)c1ccc(NC(=O)c2cc(S(=O)(=O)N3CCCCC3)c(Cl)cc2Cl)cc1,-2.05%,–
Cc1ccc(C(=O)Nc2cccc(C(=O)O)c2)cc1S(=O)(=O)N1CCCC1,–,2 µM (active)
COc1ccc(NS(=O)(=O)c2cccc(C(=O)Nc3ccccc3C(=O)O)c2)cc1,10.6%,–
COc1ccc(C(=O)Nc2ccccc2-c2nc3ccccc3s2)c(OC)c1,-4.03%,–
Oc1ccc(-c2nc3ccccc3s2)c(O)c1,–,10 µM (active)
O=C(Nc1ccccc1C(=O)O)c1ccc(NC(=O)C2CCCO2)cc1 (stereo not given),10.4%,–
CN(C)S(=O)(=O)c1ccc(C(=O)Nc2ccccc2C(=O)O)cc1,-3.39%,–
O=C(Cc1ccccc1)Nc1ccc(C(=O)Nc2ccccc2C(=O)O)cc1,3.92%,–
O=C(Cc1ccc(Cl)cc1)Nc1cccc(C(=O)Nc2ccccc2C(=O)O)c1,1.99%,–
COc1ccc(-c2nc3ccccc3s2)cc1NC(=O)c1ccc(F)cc1,-1.05%,–
Cc1ccc(S(=O)(=O)N2CCN(C(=O)c3ccccc3-c3nc4ccccc4s3)CC2)c(C)c1,14.9%,–
O=C(O)c1ccc(NC(=O)c2cccc(C(=O)Nc3ccc(C(=O)O)cc3)c2)cc1,2.68%,–
COc1cc(OC)cc(C(=O)Nc2ccc(-c3nc4ccccc4s3)c(C)c2)c1,7.9%,–
Nc1ccc(-c2nc3cc(N)ccc3s2)cc1,–,14.2 µM (active)

Compound,activation (read-through/stabilization),Potency
COc1ccccc1C(=O)Nc1ccc(C(=O)Nc2ccccc2C(=O)O)cc1,-1.15%,–
Nc1ccccc1C(=O)Nc1cccc(C(=O)O)c1,–,28.3 µM (active)
O=C(O)c1cccc(NC(=O)c2ccccc2NC(=O)c2ccco2)c1,3.39%,–
COc1ccc2nc(NC(=O)c3cnccn3)sc2c1,–,0.565 µM (active)
COc1ccc(-c2cccc(C(=O)Nc3cccc(C(=O)O)c3)c2)cc1,–,11.3 µM (active)
COc1ccc2nc(NC(=O)CCc3ccc(OC)c(OC)c3)sc2c1,1.32%,–
CC(C)c1ccc(C(=O)Nc2ccc(-c3nc4ccccc4s3)c(Cl)c2)cc1,-5.34%,–
O=C(Nc1ccccc1C(=O)O)c1cccc(S(=O)(=O)N2CCCC2)c1,-0.636%,–
CCOc1ccc2nc(NC(=O)c3cccnc3)sc2c1,–,14.2 µM (active)
COc1ccc(C(=O)Nc2ccccc2C(=O)Nc2ccc(C(=O)O)cc2)cc1,–,25.2 µM (active)
Cc1ccc(NS(=O)(=O)c2ccc(Cl)c(C(=O)Nc3cccc(C(=O)O)c3)c2)cc1,2.91%,–
O=C(Nc1ccccc1C(=O)O)c1ccccc1,3.8%,–
O=C(Nc1ccccc1C(=O)O)c1ccc(Cl)c(S(=O)(=O)N2CCOCC2)c1,19.6%,–
O=C(COC(=O)c1ccccc1[N+](=O)[O-])c1ccc2c(c1)OCO2,6.01%,–
Cc1ccc(C(=O)Nc2ccc(C(=O)O)cc2)cc1S(=O)(=O)NCc1ccccc1,-0.0472%,–
COc1ccc(-c2nc3ccccc3s2)cc1O,–,5.65 µM (active)
Cc1ccc(S(=O)(=O)N2CCOCC2)cc1C(=O)Nc1ccccc1C(=O)O,0.541%,–
COc1ccccc1C(=O)Nc1ccc(C(=O)O)cc1,3.15%,–
Nc1ccc(C(=O)Nc2ccccc2C(=O)O)cc1,18.7%,–
O=C(Nc1ccc(Cl)cc1-c1nc2ccccc2s1)c1ccco1,3.02%,–
